Tau fibril ThT: blocks human tau fibril formation measured by thioflavin T; P10636; recombinant tau K18 P301L, heparin-induced fibrillization, ThT fluorescence; Potency, µM (highest dose often 57.4 µM), usual class: inhibitors; 2.1% of 270,000 active; AID 1460; note: nearly all actives have a fitted effect of over 55% in size
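Using a mix of unlabeled (15 uM) and Alexa 594-labeled (0.24 uM) tau K18 P301L, heparin-triggered fibrillization over 6 hr at 37 C was scored by ThT fluorescence.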
Tau fibril FP: tau fibrillization inhibition (FP); P10636; K18 P301L tau heparin fibrillization, Alexa594 FP, 6 h; Potency, µM (top dose mostly 57.7 µM), actives largely listed as inhibitors; 0.39% of 280,000 active; AID 1468; note: nearly all actives have a fitted effect of over 55% in size
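Human K18 P301L fragment (15 uM unlabeled plus 0.24 uM Alexa 594-labeled) in 100 mM sodium acetate pH 7 with compound, aggregation induced by 20 uM heparin for 6 hr at 37 C. ThT (30 uM) added for 1 hr, then Alexa 594 FP read.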
HPGD block: blocks human HPGD enzyme activity | P15428 | AID 894 | Potency, µM, most hits filed as inhibitors | purified HPGD, NADH fluorescence kinetic, PGE2 substrate | 4.3% of 150,000 active; active = well fitted inhibition curve with a large enough effect, not every such curve was filed as active; inconclusive = small, poorly fitted or top-dose-only effect, or another doubt; inactive = no such curve, though single readings can be large or run the other way
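NADH formation kinetics: reaction with 30 uM PGE2 and 1 mM NAD+ (final), 20 nM enzyme, Tris-HCl pH 8 with Tween 20, after 15 min compound preincubation at room temperature. Fluorescence change, last versus first of five reads.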
Tau fluor cs: counter-screen for tau fibril formation inhibitors; tau K18 P301L Alexa594 fluorescence, heparin fibrillization; Potency, µM (highest dose often 57.7 µM); 0.93% of 280,000 active; note: nearly all actives have a fitted effect of over 55% in size
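Human tau K18 P301L (15 uM unlabeled, 0.24 uM Alexa 594-labeled) in 100 mM sodium acetate pH 7 with 20 uM heparin, 6 hr at 37 C. ThT 30 uM added, 1 hr ambient; Alexa 594 FP and total fluorescence read at 555/632 nm.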
ALDH1A1 inh: blocks purified human ALDH1A1 activity; P00352; Purified ALDH1A1, NADH fluorescence, propionaldehyde substrate; Potency, µM (top dose mostly 75.3 µM), usual class: inhibitors; 7.3% of 220,000 active; AID 1030; active = well fitted inhibition curve with a large enough effect, not every such curve was filed as active; inconclusive = small, poorly fitted or top-dose-only effect, or another doubt; inactive = no such curve, though single readings can be large or run the other way
Target sequence (P00352 whole entry, looked up): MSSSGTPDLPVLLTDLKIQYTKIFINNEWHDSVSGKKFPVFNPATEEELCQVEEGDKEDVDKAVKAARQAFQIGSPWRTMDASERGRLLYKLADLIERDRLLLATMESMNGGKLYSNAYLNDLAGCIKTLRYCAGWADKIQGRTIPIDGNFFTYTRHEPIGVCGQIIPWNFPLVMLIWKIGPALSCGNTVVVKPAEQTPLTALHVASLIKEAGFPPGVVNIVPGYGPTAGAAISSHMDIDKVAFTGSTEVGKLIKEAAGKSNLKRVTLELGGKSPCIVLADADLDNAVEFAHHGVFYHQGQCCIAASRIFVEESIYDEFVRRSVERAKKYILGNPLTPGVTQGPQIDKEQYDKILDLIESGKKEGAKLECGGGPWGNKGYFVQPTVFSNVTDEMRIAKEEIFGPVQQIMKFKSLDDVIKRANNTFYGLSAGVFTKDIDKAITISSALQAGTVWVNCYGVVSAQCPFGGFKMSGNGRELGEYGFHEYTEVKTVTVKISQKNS
NPSR antag: antagonists of human neuropeptide S receptor cAMP signaling | Potency, µM (highest dose often 38.3 µM), hits mostly inhibitors | CHO-NPSR cells, cAMP TR-FRET, antagonist mode | 1% of 220,000 active; note: nearly all actives have a fitted effect of over 50% in size
Hits are given with their value; – = inactive; ? = inconclusive; · = no result shown; [ ] = dose if it differs, or a comment. Most compounds without a hit are left out; they make up all but 9.5% or so of the library. Unless noted, calls come from the whole dose curve; as a rule, active = well fitted curve in the direction sought with a large enough effect; inconclusive = small, poorly fitted or top-dose-only effect, or another doubt; inactive = no such curve, though single readings can be large; an effect the other way counts as inactive or inconclusive.

SMILES	Tau fibril ThT	Tau fibril FP	HPGD block	Tau fluor cs	ALDH1A1 inh	NPSR antag
Cc1nc2nc(SCC(=O)N3CCOCC3)nn2c(C)c1Cc1c(F)cccc1Cl	–	–	8.9µM	–	?	–
Cc1ccc(C(=O)N2CCOCC2)cc1Cl	–	–	?	–	–	–
Cc1ccc2c(CC(=O)Nc3c(C(=O)Nc4cccc(Cl)c4)oc4ccccc34)coc2c1C	–	?	·	–	·	·
O=C(O)CC(c1cccc([N+](=O)[O-])c1)N1Cc2ccccc2C1=O (stereo unspecified)	–	–	·	–	–	–
Cc1ccc(O)c(NC(=S)NC(=O)CC(C)C)c1	–	–	–	–	–	–
COC(=O)NC(CC(C)=O)c1ccc(F)cc1 (stereo unspecified)	–[11.5 µM]	–[11.6 µM]	·	–[11.6 µM]	–[13.5 µM]	·
O=C(CNc1ccc(F)cc1)c1ccccc1	–	–	·	–	12.6µM	–
COc1cc(OC)c(C2CC(=O)N3CN(c4ccccc4)CSC3=C2C#N)cc1OC (stereo unspecified)	28.2µM	35.5µM	10µM	–	8.91µM	–
Cc1ccc(/C=C\c2nccc3c2[nH]c2ccccc23)cc1	?	–	·	11.2µM[quencher]	?	–
O=C(CSc1ncn[nH]1)Nc1c(F)cc(F)cc1Br	–	–	–	–	–	–
CCn1c2ccccc2c2nnc(NCCCO)nc21	·	·	–	·	–[13.5 µM]	·
COc1ccc2c(c1)-c1nc(/N=C/c3ccc(O)c(OC)c3)sc1CC2	32µM	?	–	–	25µM	–
Nc1c(-c2nc(-c3ccccc3)cs2)c2ccccn2c1C(=O)c1ccc2c(c1)OCO2	?	–	·	?	·	·
C/C(Cl)=C/Cn1c(SCC(C)C)nc2c1c(=O)[nH]c(=O)n2C	–	–	–	–	?	–
CCn1cc(C(=O)N2CCN(c3cccc(C)c3C)CC2)c(=O)c2ccc(C)nc21	·	–	·	–	·	–
O=C(N/N=C/c1ccccn1)c1[nH]c2ccc([N+](=O)[O-])cc2c1-c1ccccc1	?	–	·	?	4.5µM	–
Cc1ccc(-n2cc(-c3ccccc3)[nH]c2=O)cc1F	?	–	–	–	20µM	–
O=C(N/N=C/c1cc2c3c(c1O)CCCN3CCC2)c1ccccc1O	13µM	–	–	11µM[quencher]	–	–
Cc1ccc2nc(SCC(=O)NCC3CCCO3)c(C#N)cc2c1 (stereo unspecified)	–	–	6.31µM	–	–	?
COc1ccccc1N1CCN(C(=O)c2ccc3c(=O)n(Cc4ccco4)c(=S)[nH]c3c2)CC1	–	–	–	–	?	?
COCCOC(=O)c1c(C)oc2ccc(NS(=O)(=O)c3ccc(C)cc3)cc12	·	–	·	–	·	–
Nc1nc(SCc2ccccc2[N+](=O)[O-])c2[nH]cnc2n1	·	·	–	·	–[13.5 µM]	·
Oc1ccc(C=NCC2COc3ccccc3O2)cc1 (stereo unspecified)	–	–	–	–	17.8µM	–
CC(=O)C1=C(C)OC2(O)c3ccccc3C(=O)C12O (stereo unspecified)	2.24µM	?	·	–	·	–
Nc1nc(SCC(=O)O)[nH]c(=O)c1N	·	·	–	·	–[13.5 µM]	·
SMILES	Tau fibril ThT	Tau fibril FP	HPGD block	Tau fluor cs	ALDH1A1 inh	NPSR antag
O=CNCCCc1nc2ccccc2n1Cc1ccccc1	–	–	–	–	22µM	–
O=C(Nc1ccccc1)N(O)c1ccc(Cl)cc1	25µM	?	–	–	1µM	–
O=C(c1ccco1)N1CCN(c2ncnc3sc4c(c23)CCC4)CC1	–	–	31.6µM	–	10µM	–[7.67 µM]
COc1ccc(S(=O)(=O)N2CCC(C(=O)N3CCCCCC3)CC2)cc1	–	–	16µM	–	?	–
O=C(Cc1ccccc1)Nc1cccc(N2C(=O)C=CC2=O)c1	?	–	3.5µM	–	0.71µM	?
O=C(O)CC/C(=N/Nc1ccc([N+](=O)[O-])cc1)C(=O)O	?	–	·	–	·	–
COC(=O)CCCCC(=O)OC	·	·	–	·	–	·
CCc1c(C)nc(Nc2nc(C)c3ccc(OC)cc3n2)[nH]c1=O	–	–	–	–	2.2µM	–
COc1ccc(-c2n[nH]c(=S)n2-c2ccc3c(c2)OCCO3)cc1	–	–	25µM	–	–	–
Cc1c(C(=O)N2CCCCC2)nnn1-c1nonc1N	–	–	15.8µM	–	7.94µM	–
